Here are results for 12 molecules from PubChem BioAssay (Tox21).

Results filed as inconclusive are left out. Where a call stands in place of a potency, no number is given. The source made the active and inactive calls. Calls come from the whole dose curve; as a rule, active = well fitted cell-killing curve with a large enough effect in the repeat runs; inconclusive = weak or mixed curves, or effect the other way; inactive = no such curve, though single readings can be large or run the other way.
Potency is the fitted concentration of half-maximal effect.

The test is described as follows: qHTS assay to identify aromatase inhibitors - cell viability counter screen (AID 743084).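 Note: cells stimulated with testosterone during compound exposure; nearly all actives have a fitted effect of over 55% in size.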 As to conditions: MCF-7 aro ERE viability, CellTiter-Fluor, 24 h; series mostly up to 70.3 µM. In general terms: qHTS replaces the single test concentration by a dilution series.
In the case of `CC(C)N1CCN(c2ccc(OC[C@H]3CO[C@](Cn4cncn4)(c4ccc(Cl)cc4Cl)O3)cc2)CC1`, the Potency entry is “inactive”. The same measure for `CN1[C@@H]2CC[C@H]1CC(OC(c1ccccc1)c1ccccc1)C2` (some centres not stated): “inactive”. For `CN(C)CCCN1c2ccccc2C(C)(C)c2ccccc21`, the Potency result is “inactive”.

As for `COc1ccc2c(c1)OC(C)(C)C(c1ccccc1)C2c1ccc(OCCN2CCCC2)cc1` (configuration not stated), the Potency result is “inactive”. The same measure for `O=C(O)c1cc2ccccc2c(Cc2c(O)c(C(=O)O)cc3ccccc23)c1O`: “inactive”; for `CCNC(=O)[C@@H]1CCCN1C(=O)[C@H](CCCN=C(N)N)NC(=O)[C@H](CC(C)C)NC(=O)[C@@H](Cc1c[nH]c2ccccc12)NC(=O)[C@H](Cc1ccc(O)cc1)NC(=O)[C@H](CO)NC(=O)[C@H](Cc1c[nH]c2ccccc12)NC(=O)[C@H](Cc1cnc[nH]1)NC(=O)[C@@H]1CCC(=O)N1`: 29.8 µM (active).

`CCN(CC)c1ccc(N=Nc2ccc(S(=O)(=O)N(C)C)cc2)c(S(=O)(=O)NCC[n+]2ccccc2)c1`: the Potency entry was “inactive”.

With `OCCN1CCN(CC/C=C2/c3ccccc3Sc3ccc(Cl)cc32)CC1`, the Potency entry is “inactive”. With `C[C@]12C=CC(=O)C=C1CC[C@@H]1[C@@H]2[C@@H](O)C[C@@]2(C)[C@H]1CC[C@]2(O)C(=O)COC(=O)CCC(=O)O`, the Potency result is “inactive”. For `CC(O)[C@H]1CC[C@H]2[C@@H]3CC[C@@H]4C[C@@H](O)CC[C@]4(C)[C@H]3CC[C@]12C` (some centres not stated), the Potency result was “inactive”. With `O=P(O)(O)C(O)(Cc1cnc2ccccn12)P(=O)(O)O`, the Potency result was “inactive”. Take `CN(C)CC/C=C1/c2ccccc2CSc2ccccc21`: the Potency entry was “inactive”.
